From PubChem BioAssay AID504834 (National Center for Advancing Translational Sciences (NCATS), 2011)
About 22,000 (6.9%) of roughly 320,000 compounds were called active. Another 27% or so got no clear call; they are omitted. What follows is part of a selection rich in actives, with near analogues and random picks from the rest. Values without a mark were called inactive. Calls come from the whole dose curve; as a rule, active = well fitted inhibition curve with a large enough effect; inconclusive = small, poorly fitted or top-dose-only effect, or another doubt; inactive = no such curve, though single readings can be large or run the other way.

Assay: Primary qHTS for delayed death inhibitors of the malarial parasite plastid, 96 hour incubation
Conditions: P. falciparum luciferase reporter growth; series mostly up to 28.7 µM; activity change, negative = inhibition: at the top concentration
How it was run: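 Delayed-death screen, second-generation endpoint: infected erythrocytes, 2% hematocrit, 0.05% parasitemia final; 96 hours at 37 C, 5% CO2; luciferase detection reagent; luminescence decrease equals reduced growth.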
% is set by controls: 0 for no effect and ±100 for the full control effect; potency is the fitted concentration of half-maximal effect.

Going from `C/C(=N\Nc1nncc2ccccc12)c1ccc(Cl)c([N+](=O)[O-])c1` to `Cc1nc2ccccc2c(=O)n1NC(=O)c1ccc(Cl)c([N+](=O)[O-])c1`, the “activity change, negative = inhibition” value rises from 64.3% to 232%.

Going from `Cn1nc(-c2ccccc2)c(-c2nc(-c3ccc(Cl)cc3)no2)c1Cl` to `COc1ccccc1-c1nnc(SCC(=O)Nc2ccccc2)o1`, the “activity change, negative = inhibition” value rises from 13.6% to 41.6%.

Going from `Cc1ccc(S(=O)(=O)NNC(=O)/C=C/c2cccc(F)c2)cc1` to `CC(NS(=O)(=O)c1ccc(Cl)cc1)C(=O)Nc1ccc2c(c1)OCCO2` (stereo not drawn), the “activity change, negative = inhibition” value rises from 1.02% to 30.4%.

Going from `Cc1ccc2c(c1)N(CC(=O)N1CCC(O)CC1)C(=O)CO2` to `CC(C)CC(O)C1CCN(C(=O)CCc2nnc(-c3ccc4c(c3)OCO4)o2)CC1` (stereo not drawn), the “activity change, negative = inhibition” value rises from 20.6% to 26.7%.

First: O=C(Nn1cnc2ccccc2c1=O)c1ccccc1
Second: O=C(O)c1ccccc1-c1ccccc1C(=O)Nc1ccccc1Br
The “activity change, negative = inhibition” value of the first is higher: 12.2% for the first, -27.2% for the second.

First: CN(C(=O)c1ccccc1)c1nccnc1C#N
Second: CCOc1ccc(N/C=C/C(=O)c2ccccc2)cc1
The “activity change, negative = inhibition” value of the first is lower: -10% for the first, 84.5% for the second.

Compared with `CN(C)C(=O)c1nc2ccc(Cl)cn2c1CNCc1cccc(OC(F)(F)F)c1`, `COc1cc(OC)cc(C(=O)NCCSCc2ccc(Cl)cc2)c1` is higher in “activity change, negative = inhibition” value: -21% for the first, 15.3% for the second.

Compared with `Cc1cc(NC(=O)CSc2nnc(-c3ccc(Cl)s3)o2)no1`, `Cc1ccc(-c2csc(SCC(=O)Nc3cc(C)on3)n2)cc1` is lower in “activity change, negative = inhibition” value: 5.07% for the first, -16.1% for the second.

Compared with `CCN(C(=O)CSc1nc(N)cc(=O)[nH]1)C1CCS(=O)(=O)C1` (stereo not drawn), `COc1ccc(/C=C(\C#N)C(=O)OCC(=O)N(C)C2CCS(=O)(=O)C2)cc1` (stereo not drawn) is lower in “activity change, negative = inhibition” value: 18.9% for the first, 11.7% for the second.

Going from `CC(=O)Nc1ccc(NC(=O)CC2CCCC2)cc1` to `CC(=O)N1CCC(N(C(=O)Nc2ccc(Cl)cc2)C(C)C)CC1`, the “activity change, negative = inhibition” value falls from 58.4% to -2.03%.

Going from `CCn1c(COc2ccccc2)nnc1SCC(=O)NCc1ccco1` to `O=C(NCCSc1ncc(-c2ccccc2)[nH]1)c1ccco1`, the “activity change, negative = inhibition” value falls from 51% to 15%.

Going from `N#C/C=C/N1CCN(Cc2ccc3c(c2)OCO3)CC1` to `Cc1ccc(S(=O)(=O)N(CCCN(C)C)Cc2ccc3c(c2)OCO3)cc1`, the “activity change, negative = inhibition” value rises from 23.3% to 29.2%.

First: COc1ccccc1C(=O)COC(=O)CSCC(=O)Nc1cc(C)on1
Second: COc1ccccc1CCNS(=O)(=O)c1cn(C)nc1C
The “activity change, negative = inhibition” value of the first is lower: 11.2% for the first, 90.8% for the second.

First: Oc1c(Cl)cc(Cl)cc1/C=N/c1ncn[nH]1
Second: CCCn1c(=O)c(C(=O)Nc2cc(C)ccn2)c(O)c2ccccc21
The “activity change, negative = inhibition” value of the first is higher: 13.7% for the first, -14.4% for the second.

First: CC(C)C[C@H](NC(=O)C1CC(=O)N(c2ccc3c(c2)OCCO3)C1)C(=O)NC1CCCC1 (stereo partly drawn)
Second: CC(=O)N1CCc2cc(S(=O)(=O)NC3CCCCC3)ccc21
The “activity change, negative = inhibition” value of the first is lower: -33.8% for the first, 27.2% for the second.

Compared with `OC(COc1ccc(Br)cc1)CN1CCCC1` (stereo not drawn), `O=C(c1ccccc1)c1ccc(OCC(O)CN2CCCC2)cc1` (stereo not drawn) is lower in “activity change, negative = inhibition” value: 8.39% for the first, -1.41% for the second.

First: O=[N+]([O-])c1ccc(N2CCN(CC(O)COc3ccccc3)CC2)cc1 (stereo not drawn)
Second: CC(C)c1ccc(OCC(O)CN2CCN(c3ccccn3)CC2)cc1 (stereo not drawn)
The “activity change, negative = inhibition” value of the first is lower: 17.6% for the first, 399% for the second.

Compared with `COc1ccc(C2CC(c3ccc([N+](=O)[O-])cc3)=NN2C(C)=O)cc1` (stereo not drawn), `Cc1ccc(OCC(=O)Nc2nnc(-c3ccco3)s2)cc1` is higher in “activity change, negative = inhibition” value: -93.3% for the first, 12.4% for the second.

Going from `COCc1c(C(=O)OCC(=O)Nc2ccc(OC(F)F)cc2)oc2ccccc12` to `CCc1cccc(NC(=O)COC(=O)c2cc(=O)c3ccccc3o2)c1`, the “activity change, negative = inhibition” value rises from -20.6% to 20.8%.

Going from `Cc1ccc(NC(=O)Cn2c(C)csc2=O)cc1` to `Cc1cc(=O)oc2cc(NC(=O)C(C)Oc3ccccc3)ccc12` (stereo not drawn), the “activity change, negative = inhibition” value falls from 57.6% to 35.7%.

Going from `CCC(=O)N1CCc2cc(S(=O)(=O)NC(C(=O)N3CCc4ccccc4C3)C(C)C)ccc21` (stereo not drawn) to `O=S(=O)(c1ccc(SCc2ccccc2)nc1)N1CCCCCC1`, the “activity change, negative = inhibition” value rises from -1.47% to 5.66%.

First: O=S(=O)(NC1CCCC1)c1ccc(-n2cnnn2)cc1
Second: c1ccc(-n2ncc3c(N4CCCC4)ncnc32)cc1
The “activity change, negative = inhibition” value of the first is lower: 0.984% for the first, 27.8% for the second.

Going from `CC(=O)N/C(=C\c1ccc(F)cc1)C(=O)NC(Cc1ccccc1)C(=O)O` (stereo not drawn) to `O=C(NC(Cc1ccccc1)C(=O)O)/C(=C\c1ccccc1)NC(=O)c1ccco1` (stereo not drawn), the “activity change, negative = inhibition” value rises from -1.95% to 110%.

Going from `COCCCn1c(SCC(=O)Nc2oc(C)c3c(C)n[nH]c(=O)c23)nc2sc3c(c2c1=O)CCC3` to `COC(=O)c1sc(NC(=O)COC(=O)C2CCC2)c(C(=O)OC)c1C`, the “activity change, negative = inhibition” value rises from -3.96% to -1.55%.

Compared with `CCCC(C)C(=O)NCc1ccncc1` (stereo not drawn), `O=C(NCc1ccncc1)C(=O)NCc1ccco1` is higher in “activity change, negative = inhibition” value: 0% for the first, 10.7% for the second.

First: COc1ccc(N2CCN(C(=O)CSc3ncnc4c3cnn4-c3ccc(OC)cc3)CC2)cc1
Second: Cc1cc(=O)oc2cc(OC(C)C(=O)Nc3ccc(N4CCOCC4)cc3)ccc12 (stereo not drawn)
The “activity change, negative = inhibition” value of the first is lower: -5.18% for the first, 2.35% for the second.

First: O=C(NCC(=O)N(c1ccccc1)C(C(=O)NCC1CCCO1)c1ccccc1)c1cccs1 (stereo not drawn)
Second: COC(=O)CN1C(=O)[C@H]2[C@@H](/C=C/c3ccccc3)N3C(=O)CN(CC4CC4)C(=O)[C@@]3(Cc3ccccc3)[C@H]2C1=O
The “activity change, negative = inhibition” value of the first is lower: -23.4% for the first, 25.2% for the second.

With `Fc1ccc(-c2ccc(NCCN3CCOCC3)nn2)cc1` the “activity change, negative = inhibition” value was 15.4%.

In the case of `C/C(=N/Nc1ccc(Cl)cc1)c1cnnc(-c2ccccc2)n1`, the Potency is reported as 0.522 µM (active).
In the case of `O=C(Nn1cnc2ccccc2c1=O)c1ccc(F)cc1Cl`, the Potency is reported as 11.7 µM (active).
In the case of `COc1ccccc1-c1nnc(SCC(=O)Nc2cc(C)on2)o1`, the Potency is reported as 13.1 µM (active).
In the case of `Cn1c2ccccc2c(=O)c2c(=O)n(Cc3ccco3)c(COc3ccccc3)nc21`, the Potency is reported as 7.38 µM (active).
In the case of `Cc1cc(NC(=O)CSCc2nc(-c3cccc(Cl)c3)oc2C)no1`, the Potency is reported as 11.7 µM (active).
In the case of `CC(=O)Nc1ccc(OCC(O)CN2CCN(c3ccccc3Cl)CC2)cc1` (stereo not drawn), the Potency is reported as 3.7 µM (active).
For `O=C(c1ccc(Cl)cc1)c1ccc(OCC(O)CN2CCCCC2)cc1` (stereo not drawn), the Potency was 2.33 µM (active).
With `CCOC(=O)N1CCC(NC(=O)C(NS(=O)(=O)c2ccc3c(c2)CCN3C(=O)CC)C(C)C)CC1` (stereo not drawn) the Potency was 16.5 µM (active).
In the case of `O=C(NC(Cc1ccc(O)cc1)C(=O)O)/C(=C/c1ccccc1)NC(=O)c1ccccc1` (stereo not drawn), the Potency is reported as 11.7 µM (active).
With `CC(C)(C)NC(=O)C(=O)NCc1ccncc1` the Potency was 3.29 µM (active).
With `COc1ccc(-n2ncc3c(N4CCCc5ccccc54)ncnc32)cc1` the Potency was 13.1 µM (active).
With `COc1ccc(-c2cc(=O)oc3cc(OC(C)C(=O)Nc4ccc(CN5CCOCC5)cc4)ccc23)cc1` (stereo not drawn) the Potency was 9.28 µM (active).

For `Cc1nc2c(c(=O)n1Cc1ccco1)c1nc3ccccc3nc1n2Cc1ccccc1`, the activity change, negative = inhibition was 27.6% [at 5.75 µM].
